Source: PubChem BioAssay (National Center for Advancing Translational Sciences (NCATS))
The sample as a whole holds a higher share of hits than the screen did.
Methyltransferases – Primary Screen for Target Class Profiling of Small Molecule Inhibitors of Methyltransferases; purified enzyme, MTase-Glo SAH luminescence; stronger effect = lower value; calls only at 40 µM; 25,000 compounds, 3.9% hits; AID 1745853, 2022; call rule not given here
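Each enzyme was assayed with SAM and its substrate. SAH formation detected by MTase-Glo luminescence; single-point 40 uM screen[…].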
Calls only; n = inactive; + = active, no number; ! = not active in a repeat.

SMILES	Methyltransferases
Cc1ccc(C(=O)Cn2nc3n(Cc4ccccc4)c(=O)c4ccccc4n3c2=O)cc1	n
Cc1cccc(-c2nnn3c2nc(N2CCOCC2)c2cc(Cl)ccc23)c1	n
CCN1CCN(c2nc3c(S(=O)(=O)c4ccc(C)c(C)c4)nnn3c3ccc(Cl)cc23)CC1	n
CCCn1c(=O)c2ccccc2n2c(=O)n(CC(=O)NCc3ccc(Cl)cc3)nc12	n
CN1CCOc2c(C(=O)NCc3cnn(C)c3)cc(-c3ccc([S+](C)(=O)[O-])cc3)cc21	n
CC(C)(C)c1cc(/C=C(\C#N)C(N)=S)cc(C(C)(C)C)c1O	+
CCc1ccc(NC(=O)CN(C)S(=O)(=O)c2ccc3[nH]c4c(c3c2)CCCC4)cc1	n
CC(CN(C)C)CN1c2ccccc2CCc2ccccc21 (configuration not stated)	n
COc1ncccc1-c1n[nH]c2c1CC(=O)N(Cc1ccccc1)C2	n
O=C(CCc1nnc2n(CCc3ccccc3)c(=O)c3ccccc3n12)N1CCN(c2ccc(Cl)cc2)CC1	n
CC12CC(O)C(O)C=C1c1cc(O)cc(O)c1C(=O)O2 (configuration not stated)	n
CC(=O)Nc1c2n(c3ccccc13)CC(C)(C(=O)NC1CCCCC1)N(Cc1ccccc1F)C2=O (configuration not stated)	n
CCOC(=O)N1CCC(CN(Cc2ccc(Cl)cc2)Cc2ccc([N+](=O)[O-])s2)C1 (configuration not stated)	+
Cc1c(Cl)cccc1NC(=O)N1CCn2cccc2C1Cc1ccccc1 (configuration not stated)	n
CC1(C(=O)NC2CCCCC2)Cn2c(cc3ccccc32)C(=O)N1Cc1cccc(Br)c1 (configuration not stated)	n
CCCN1C(=O)c2c(C(=O)Nc3ccccc3CC)ncn2CC1(C)C(=O)NCc1ccc(C)cc1 (configuration not stated)	n
Cc1ccc(Cn2c(=O)c3ccccc3n3c(SCC(=O)Nc4ccc(C)cc4C)nnc23)cc1	n
CCOC(=O)c1cc2n(n1)CC(C)(C(=O)NCc1ccccc1)N(c1cccc(Cl)c1C)C2=O (configuration not stated)	n
COc1ccc(N2C(=O)c3cc4ccc(OC)cc4n3CC2(C)C(=O)NC2CCCCC2)cc1 (configuration not stated)	n
Cc1ccc(N2C(=O)c3cc4ccccc4n3CC2(C)C(=O)NC2CCCC2)c(C)c1 (configuration not stated)	n
COc1cccc(-c2cc(C3CCN(S(=O)(=O)c4cccc(OC)c4)CC3)[nH]n2)c1	n
CCOC(=O)CNC(=O)C1(C)Cn2c(ccc2-c2ccco2)C(=O)N1Cc1ccc2c(c1)OCO2 (configuration not stated)	n
CN(CCc1ccc(Nc2ncc(-c3cccnc3)s2)cc1)Cc1ccccc1	+
COc1ccc(CCN2C(=O)c3cc4oc(C)cc4n3CC2(C)C(=O)NC2CCCCC2)cc1OC (configuration not stated)	+
CN(C)C(=O)Nc1cccc(-c2ccc(N(C)C)cc2)c1	n
SMILES	Methyltransferases
COc1ccc(CNC(=O)c2cc3n(n2)CC(C)(C(=O)NC2CCCCC2)N(C)C3=O)c(OC)c1 (configuration not stated)	n
O=C(Cn1ccc2cc(S(=O)(=O)N3CCCCC3)ccc21)N1CCN(c2ccccc2)CC1	n
CCC(C)NC(=O)c1ccc2c(=O)n(C)c3nn(Cc4cccc(F)c4)c(=O)n3c2c1 (configuration not stated)	n
COc1cc(/C=C(\C#N)C(=O)Nc2nnc(C(F)(F)F)s2)ccc1OCc1ccc(C(F)(F)F)cc1C(F)(F)F	n
COc1ccc(-c2n[nH]n3c2nc(=O)c2ccc(C(=O)NCc4ccc(Cl)cc4)cc23)cc1	n
Cc1ccc2nc(N)[nH]c(=O)c2c1Sc1ccncc1	+
CCOC(=O)c1cccc(NS(=O)(=O)c2ccc3c(c2)n(C)c(=O)n3C)c1	n
O=C(c1ccccc1F)N1CCn2ncc(C(=O)N3CCOCC3)c2C1	n
CCCCNC(=O)c1ccc2c(=O)nc3c(-c4ccc(Cl)cc4)n[nH]n3c2c1	n
CC(C)OCCCNC(=O)C1c2c(n(C)c3ccccc23)SCC(=O)N1c1cccc(Cl)c1 (configuration not stated)	n
Cc1nc(Nc2n[nH]c3c2CN(C(=O)NC(CN(C)C)c2ccccc2)C3(C)C)c2sccc2n1 (configuration not stated)	+
Cc1cc(Cl)ccc1N1C(=O)CSc2c(c3ccccc3n2C)C1C(=O)NCc1ccccc1 (configuration not stated)	n
CC1CCCC(NC(=O)C2(C)Cn3c(cc4occc43)C(=O)N2CCc2ccc(Cl)cc2)C1C (configuration not stated)	n
